# In PubChem BioAssay (NCI):
# The panel holds about 83,000 compounds, 20% with a hit somewhere; the sample as a whole holds those more often.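 A percent growth of 40 corresponds to 60% growth inhibition; 0 means no net growth; -100 means all cells died. Active threshold: below 10.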 Unmarked numbers belong to inactive results. Activity calls are given as the source filed them.
# Tests used:
# Assay in all cases: NCI-60 one-dose screen, 48 h (100 = growth as untreated, 0 = no growth, -100 = all killed)
# Conditions in all cases: 10 µM unless noted
# SK-MEL-2 melanoma = tested on: SK-MEL-2 melanoma
# EKVX NSCLC = tested on: EKVX NSCLC
# SN12C renal = tested on: SN12C renal
# UO-31 renal = tested on: UO-31 renal
# TK-10 renal = tested on: TK-10 renal
# ACHN renal = tested on: ACHN renal
# CAKI-1 renal = tested on: CAKI-1 renal
# A498 renal = tested on: A498 renal
# CCRF-CEM leukemia = tested on: CCRF-CEM leukemia
# MOLT-4 leukemia = tested on: MOLT-4 leukemia
# SR leukemia = tested on: SR leukemia
# RPMI-8226 leukemia = tested on: RPMI-8226 leukemia
# OVCAR-8 ovarian = tested on: OVCAR-8 ovarian
# OVCAR-5 ovarian = tested on: OVCAR-5 ovarian
# OVCAR-4 ovarian = tested on: OVCAR-4 ovarian
# SK-OV-3 ovarian = tested on: SK-OV-3 ovarian
# IGROV1 ovarian = tested on: IGROV1 ovarian
# OVCAR-3 ovarian = tested on: OVCAR-3 ovarian
# HS 578T breast = tested on: HS 578T breast
# NCI/ADR-RES ovarian = tested on: NCI/ADR-RES ovarian
SMILES,growth (SK-MEL-2 melanoma),growth (EKVX NSCLC),growth (SN12C renal),growth (UO-31 renal),growth (TK-10 renal),growth (ACHN renal),growth (CAKI-1 renal),growth (A498 renal),growth (CCRF-CEM leukemia),growth (MOLT-4 leukemia),growth (SR leukemia),growth (RPMI-8226 leukemia),growth (OVCAR-8 ovarian),growth (OVCAR-5 ovarian),growth (OVCAR-4 ovarian),growth (SK-OV-3 ovarian),growth (IGROV1 ovarian),growth (OVCAR-3 ovarian),growth (HS 578T breast),growth (NCI/ADR-RES ovarian)
COc1ccc(OC)c(-c2cn3nc(-c4c[nH]c5ccc(Br)cc45)sc3n2)c1,86.3%,36.9%,44.2%,45%,62%,38.8%,29.7%,86.1%,32.8%,48.8%,22.1%,79.3%,25.6%,47.9%,-21.3% (active),80.8%,40.6%,60%,43.7%,32.1%
COc1ccc2nc3ccccc3c(NCc3ccc(F)cc3)c2c1,35%,22.4%,17%,-8.18% (active),37.8%,5.65% (active),7.16% (active),-8.16% (active),18.4%,0.544% (active),-1.12% (active),-43% (active),19.4%,18.1%,13.6%,37.9%,8.15% (active),31.2%,26.1%,15.1%
C[N+](C)(C/C=C/c1ccccc1)Cc1ccccc1,93.7%,92.7%,101%,82.4%,96.3%,99.4%,97.2%,94.6%,149%,103%,97.7%,123%,107%,81.2%,97.4%,107%,94.5%,96.4%,106%,99.1%
Cn1c(=O)c2c(nc(NC3=NS(=O)(=O)c4ccccc43)n2Cc2ccccc2)n(C)c1=O,99.7%,91.5%,93%,81.2%,143%,97.5%,83.7%,60.4%,104%,106%,108%,103%,99.5%,99.6%,103%,97.5%,95.5%,110%,96.5%,103%
CCCCCCOC(=O)CC1=C(C)/C(=C/c2[nH]c(-c3ccc[nH]3)cc2OC)N=C1C,-49.5% (active),-35% (active),-63% (active),-86.9% (active),-24.9% (active),-19.5% (active),0.637% (active),-49.4% (active),-22.5% (active),-30.3% (active),-44.5% (active),-52.3% (active),-55.1% (active),-9.61% (active),-29.2% (active),-34.5% (active),-8.74% (active),-93.9% (active),-27% (active),-49.4% (active)
CN(C)c1ccc(-c2cc(-c3ccc(Nc4nc(Nc5ccc(Cl)cc5)nc(Nc5ccc(Cl)cc5)n4)cc3)nc(N)c2C#N)cc1,68.5%,79.8%,113%,67.5%,104%,82.4%,82.3%,92.5%,46.9%,45%,40.6%,-27.1% (active),68%,87.1%,88.5%,102%,55%,88.3%,82.5%,78%
CCCCCCCCCCCCCCCCOC(=O)c1c(C)[nH]c(/C=C2\N=C(c3ccc[nH]3)C=C2OC)c1C,-25.9% (active),68.3%,55.9%,30.4%,18.8%,48.8%,15.4%,33.9%,50.4%,91.9%,68.2%,-2.3% (active),15.3%,78.4%,72.2%,70.4%,35.6%,47.6%,65.9%,26.6%
CCN=C1C=CC(=C(c2ccc(N(C)C)cc2)c2ccc(N(C)C)cc2)c2ccccc21,-39.5% (active),-6.63% (active),-22.2% (active),-42.9% (active),-3.47% (active),-9.84% (active),0.419% (active),13.3%,9.37% (active),9.89% (active),3.56% (active),-22.9% (active),-8.37% (active),4.09% (active),16.3%,-35.2% (active),-7.04% (active),-60.9% (active),-29.8% (active),12.3%
CCCCCCCCn1ccc2cc(NC(=O)Cn3cc(CN4CCC(C)CC4)nn3)ccc21,50.3%,79%,33.5%,-87.7% (active),80.7%,55.1%,11.3%,87.6%,-12% (active),3.1% (active),-0.808% (active),-40.9% (active),32.8%,76.7%,63%,79.1%,39.6%,14.7%,59.2%,63.1%
Cn1ccnc1C(=O)/C=C/c1ccc(C(=O)Nc2ccc(F)cc2)cc1,74.6%,26.6%,14.3%,-14.2% (active),13.1%,-49.9% (active),28.9%,-9.36% (active),2.27% (active),7.92% (active),2.09% (active),-17.1% (active),18.3%,21.4%,28.5%,59.1%,7.02% (active),10.8%,40.9%,11.2%
CCn1cc(C(=O)NN=C2CCCCCC2)c(=O)c2ccc(C)nc21,105%,93.2%,85.5%,75.2%,95.7%,84.7%,79.9%,58%,91.7%,71%,85.8%,88.1%,92.5%,92.6%,79.6%,98.2%,81.5%,86.2%,80.1%,89.4%
C/C(=N\Nc1nc(C)cs1)c1cc2ccccc2o1,104%,56.3%,91.8%,55.4%,134%,86.6%,75.9%,99.9%,79.1%,85.9%,109%,88.5%,93.3%,103%,94.2%,105%,75.8%,94.1%,88.8%,102%
CC(C)CN1CC(C(=O)Nc2ccc3c(c2)-c2ccccc2C3)CC1=O (stereo not given),81.8% [50 µM],70.8% [50 µM],72.5% [50 µM],43.7% [50 µM],87.2% [50 µM],64.8% [50 µM],62.5% [50 µM],85.8% [50 µM],74.5% [50 µM],61.8% [50 µM],63.4% [50 µM],55% [50 µM],48.5% [50 µM],69.8% [50 µM],71.2% [50 µM],74.6% [50 µM],67.9% [50 µM],75.6% [50 µM],28.8% [50 µM],67.7% [50 µM]
C[C@H]1[C@H](C)CC[C@]2(C(=O)O)CC[C@]3(C)C(=CC[C@@H]4[C@@]5(C)C[C@@H](Cc6cn([C@@H]7O[C@H](CO)[C@@H](O)[C@H](O)[C@H]7O)nn6)[C@H](O)C(C)(C)[C@@H]5CC[C@]43C)[C@H]12,99.9%,96.8%,97.1%,91.8%,89.2%,99.2%,97.2%,80.7%,99.3%,94.2%,105%,98.3%,97.8%,97.2%,91.7%,88.5%,107%,107%,103%,106%
